Data: PubChem BioAssay (NCI)
About 79,000 compounds went through this panel and 15% of them were active in at least one assay; those are over-represented in the sample as a whole. Calls of active or inactive are those of the source. Cut-off read from the data, not from the text of the source: active = growth inhibition above about 70%; inactive = the rest.

How the values were obtained:
[1] = NCI Yeast Anticancer Drug Screen. Data for the rad50 strain (AID 155);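 note: 0% = growth of vehicle-only cultures of the same strain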; conditions: S. cerevisiae rad50 strain growth inhibition; at 50.0 µM; active compounds read high
How it was run: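 Readout: growth inhibition relative to vehicle-treated cultures. Compound exposure was carried out in a genetically defined yeast strain deficient in DNA damage repair.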

[2] = NCI Yeast Anticancer Drug Screen. Data for the mec2-1 strain (AID 157); conditions: S. cerevisiae mec2-1 strain, at 50.0 µM, active compounds read high
How it was run: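 Test agents were screened against the mec2-1 yeast strain, with defined DNA repair or cell cycle alteration. Growth was scored as inhibition against vehicle-only controls.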

[3] = NCI Yeast Anticancer Drug Screen. Data for the sgs1 mgt1 strain (AID 161);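 note: 0% = growth of cultures given vehicle only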; conditions: S. cerevisiae sgs1 mgt1 strain, at 50.0 µM, active compounds read high
How it was run: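 Test agents were incubated with a DNA-repair-mutant yeast strain. Growth was then read and compared against vehicle-treated controls.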

[4] = NCI Yeast Anticancer Drug Screen. Data for the cln2 rad14 strain (AID 165);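 note: 0% = growth equal to vehicle treated cultures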; conditions: S. cerevisiae cln2 rad14 strain, at 50.0 µM, active compounds read high
How it was run: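 Growth of compound-exposed yeast (cln2 rad14 genotype) measured and expressed as inhibition relative to vehicle.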

[5] = NCI Yeast Anticancer Drug Screen. Data for the bub3 strain (AID 167); conditions: S. cerevisiae bub3 mutant strain, at 50.0 µM, active compounds read high
How it was run: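 Readout: yeast growth inhibition, expressed relative to vehicle-only wells. The test organism is a mutant strain from a panel with lesions in DNA repair or checkpoint genes.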

[6] = NCI Yeast Anticancer Drug Screen. Data for the mlh1 rad18 strain (AID 175); conditions: S. cerevisiae mlh1 rad18 strain growth inhibition; at 50.0 µM; active compounds read high
How it was run: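 In this whole-cell yeast screen, a strain with altered DNA damage repair is challenged with compound, and its growth is measured against matched vehicle-treated controls.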

Measured: growth inhibition

O=C1c2ccccc2C(=O)N1c1ccc(Cl)cc1
inactive: [1] 3.5% | [2] 9.9% | [3] 12.6% | [4] 1.2% | [5] 22.8% | [6] 6.85%

CC(C)C(=O)C(F)(F)F
inactive: [1] 14.3% | [2] 2.45% | [3] -21.3% | [4] 6.45% | [5] 28.6% | [6] -2.3%

Fc1cccc(C(Nc2nncs2)Nc2nncs2)c1
inactive: [1] 14.1% | [2] -0.1% | [3] -1.7% | [4] -11.6% | [5] -3.8% | [6] -4.35%

CC(C)=C1C=C(C(C)(C)C)C(=O)C(C(C)(C)C)=C1
inactive: [1] 29.9% | [2] -5.9% | [3] -1.8% | [4] 17.4% | [5] 9.15% | [6] 28.4%

COC(=O)NS(=O)(=O)C1=Cc2cccc3cccc1c23
inactive: [1] 8.55% | [2] 4.95% | [3] 9.25% | [4] 9.75% | [5] 6.35% | [6] 8.4%

c1ccc(C2(c3ccccc3)CCc3ccccc3O2)cc1
inactive: [1] 27.5% | [2] 15.6% | [3] 4.7% | [4] -40.5% | [5] -9.6% | [6] 31.9%

Nc1c(Br)cc(Br)c(C(=O)O)c1Br
inactive: [1] 6.35% | [2] -16.1% | [3] 10.8% | [4] 2.8% | [5] -15.2% | [6] -1.75%

CCOC(=O)c1ccc([N+](=O)[O-])cc1
inactive: [1] -9.55% | [2] -12% | [3] -17.4% | [4] -29.2% | [5] -18.6% | [6] 21.1%

CC1(SCC(N)C(=O)O)CC(=O)NC1=O (stereo not given)
inactive: [1] -40.5% | [2] -33.1% | [3] -64.5% | [4] -36.8% | [5] -39.2% | [6] -40.1%

CC(=O)Nc1ccc(-c2nnc(SCC(=O)Nc3cccc(C)c3)o2)cc1
inactive: [1] 5.2% | [2] 14.7% | [3] 32% | [4] 24% | [5] 9.7% | [6] -7.75%

Cc1ccc(N=Cc2cc(Cl)cc(Cl)c2OC(=O)c2ccccc2)cc1C
active: [1] 81.8% | [2] 91.7% | [3] 91% | [4] 90.2% | [5] 96.5% | [6] 93.3%

N#CC1CC=CCC1 (stereo not given)
inactive: [1] 19.4% | [2] 4.95% | [3] 0.35% | [4] 15.2% | [5] -12.9% | [6] -5.65%

COc1cc(Cl)ccc1NC(=O)Oc1ccc2ccccc2c1
inactive: [1] 11.8% | [2] 14.2% | [3] 13% | [4] 9.2% | [5] 14.4% | [6] 9.4%

O=C(O)CCNc1ccccc1C(=O)O
inactive: [1] -8.4% | [2] -15.2% | [3] -13.9% | [4] -9.6% | [5] -40.8% | [6] -0.25%

O=S1OC(c2ccccc2)(c2ccccc2)C(c2ccccc2)(c2ccccc2)O1
inactive: [1] -29.9% | [2] -16.6% | [3] 2.2% | [4] 11.6% | [5] -13.2% | [6] -17.4%

[N-]=[N+]=CC(=O)C1OC1c1ccc(Br)cc1 (stereo not given)
inactive: [1] 11.8% | [2] 15.3% | [3] 22.9% | [4] 24.4% | [5] -0.25% | [6] 33.1%

CC1(C)C(=O)C(C)(C)C(=O)C(C)(C)C1=O
inactive: [1] 2.45% | [2] -15.7% | [3] 5.4% | [4] 16.9% | [5] 11.3% | [6] -0.3%

CCOc1ccccc1C=C1c2ccccc2C(=O)c2ccccc21
inactive: [1] 10.3% | [2] -7.6% | [3] -3.6% | [4] -21.6% | [5] 18.1% | [6] 6.25%

Clc1cccc(Cl)c1/C=N/Nc1nnc(N/N=C/c2c(Cl)cccc2Cl)c2ccccc12
inactive: [1] 18.8% | [2] 23.4% | [3] 56.3% | [4] 31.5% | [5] -1.4% | [6] 34.4%

C1=C/CCC2OC2CC/C=C/CC/1 (stereo not given)
inactive: [1] -9.8% | [2] -55.2% | [3] -24.8% | [4] 11.8% | [5] -29.2% | [6] -4.2%
